# TDP1 cell noCPT: qHTS for Inhibitors of human tyrosyl-DNA phosphodiesterase 1 (TDP1): qHTS in cells in absence of CPT. DT40 Tdp1-/- hTDP1 cells, no CPT, ATP luminescence, 48 h. Potency, µM (highest dose often 46.2 µM), inactives show top-dose activity change, negative = growth inhibition, usual class: inhibitors. hit rate 15% among 420,000; note: potency is the fitted concentration of half-maximal effect; % is set by controls: 0 for no effect and ±100 for the full control effect; nearly all actives have a fitted effect of over 55% in size
#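 Seeded 400 DT40-hTDP1 cells/well (vehicle DMSO, no 20 nM CPT); pinned compounds; ≥48 hr at 37 °C; CellTiter-Glo luminescence as viability measure.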
# ASM inhibitor: blocks human secretory acid sphingomyelinase; P17405; placental ASM, HMU-PC fluorogenic substrate, 60 min; Potency, µM (series often up to 57.5 µM), without a hit: at the highest dose activity change, negative = inhibition, actives largely listed as inhibitors; hit rate 0.006% among 340,000; AID 504937; note: potency is the fitted concentration of half-maximal effect
# Target sequence (P17405 47-631 limits assumed): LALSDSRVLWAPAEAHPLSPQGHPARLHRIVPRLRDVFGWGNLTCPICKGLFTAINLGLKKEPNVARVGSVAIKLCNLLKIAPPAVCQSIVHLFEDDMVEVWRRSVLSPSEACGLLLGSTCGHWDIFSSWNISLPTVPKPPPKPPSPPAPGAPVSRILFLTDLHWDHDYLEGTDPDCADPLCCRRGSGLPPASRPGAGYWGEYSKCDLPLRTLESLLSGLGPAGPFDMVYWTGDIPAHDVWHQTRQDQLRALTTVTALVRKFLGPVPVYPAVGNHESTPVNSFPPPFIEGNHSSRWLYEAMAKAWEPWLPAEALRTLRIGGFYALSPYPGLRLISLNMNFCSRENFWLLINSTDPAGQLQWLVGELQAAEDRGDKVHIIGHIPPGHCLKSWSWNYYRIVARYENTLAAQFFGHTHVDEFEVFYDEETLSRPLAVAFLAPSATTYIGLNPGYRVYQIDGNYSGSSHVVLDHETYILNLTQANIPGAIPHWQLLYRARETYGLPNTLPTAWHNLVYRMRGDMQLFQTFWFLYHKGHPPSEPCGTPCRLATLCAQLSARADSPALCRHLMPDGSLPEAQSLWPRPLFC
#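 Steps: dispense placental human ASM, pin compound, wait 10 min at room temperature, add HMU-PC0 substrate at 9 uM final, incubate 60 min at 37 °C, add stop solution raising pH to 10, read fluorescence.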
# DT40 TDP1 CPT: growth inhibition of DT40 Tdp1-/-;hTDP1 cells with camptothecin (screen for TDP1 inhibitors) | chicken DT40 Tdp1-/-;hTDP1 cells + 20 nM CPT, ATP luminescence, 48 h | Potency, µM (series often up to 46.2 µM), for inactives: top-dose activity change, negative = growth inhibition, most hits filed as inhibitors | hit rate 12% among 420,000; note: potency is the fitted concentration of half-maximal effect; % is set by controls: 0 for no effect and ±100 for the full control effect; nearly all actives have a fitted effect of over 55% in size
#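 Chicken DT40 Tdp1-/- cells stably complemented with human TDP1 were seeded at 400 cells/well in medium containing 20 nM camptothecin, exposed to pin-transferred compounds, and grown at 37 °C for at least 48 hr. Viability was read as ATP luminescence.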
# IL-1B inflam inh: inflammasome signaling inhibition, IL-1 beta readout; activity change, % at 57.5 µM; AID 743279; hit rate 4.7% among 360,000; THP-1 LPS/ATP IL-1B secretion, AlphaLISA, 16 h; active compounds read low; in the data active = activity change below about -50%; inconclusive = mostly about -30% to -49%; note: % is set by controls: 0 for no effect and ±100 for the full control effect
#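 THP-1 cells pretreated 1 hr with compounds (up to 57.5 uM final), then stimulated with LPS (250 ng/mL final) plus ATP (1.25 mM final); secreted IL-1B measured by AlphaLISA after 16 hr, decreased signal indicating inhibition.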
# HepG2 viability: kills HepG2 cells in TGF-b inhibitor counter-screen; HepG2 CAGA-GFP viability, ATP luminescence, 18 h; Potency, µM (top dose mostly 46.1 µM), inactives show at the highest dose activity change, negative = cytotoxicity, hits mostly cytotoxic; hit rate 0.76% among 410,000; note: potency is the fitted concentration of half-maximal effect
#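 HepG2 CAGA-GFP cells (1000/well, DMEM with 1% FBS) received compound, then TGF-beta at 500 pg/mL final, and were incubated 18 hours at 37 degrees C. Viability was read by CellTiter-Glo luminescence. Media-only wells were set as complete cell-killing and DMSO as no toxicity.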
# TGFb SMAD3 inh: inhibitors of TGF-b signaling | HepG2 CAGA-GFP TGF-b/SMAD3 reporter, GFP fluorescence, 18 h; TGF-beta stimulated, 500 pg/mL final | Potency, µM (titrated, usually from 46.1 µM), without a hit: at the top dose activity, negative = inhibition, most hits filed as inhibitors | hit rate 1.2% among 410,000; note: potency is the fitted concentration of half-maximal effect; % is set by controls: 0 for no effect and ±100 for the full control effect; nearly all actives have a fitted effect of over 65% in size
#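 GFP signal (ex488/em500-530) from TGF-beta-stimulated HEPG2 CAGA-GFP cells, 500 pg/mL final, 18 h at 37 degrees C in DMEM plus 1% FBS, normalized to unstimulated and DMSO-stimulated controls.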
# Active calls of the source: *; i = inactive; ? = inconclusive; / = no result given; [ ] = dose if it differs, or a comment. A selection: hits, their analogues and other compounds. The true share with any hit is near 19%. Unless noted, calls come from the whole dose curve; as a rule, active = well fitted curve in the direction sought with a large enough effect; inconclusive = small, poorly fitted or top-dose-only effect, or another doubt; inactive = no such curve, though single readings can be large; an effect the other way counts as inactive or inconclusive.
SMILES,TDP1 cell noCPT,ASM inhibitor,DT40 TDP1 CPT,IL-1B inflam inh,HepG2 viability,TGFb SMAD3 inh
CC(=O)OCC(OC(C)=O)C(OC(C)=O)C(OC(C)=O)C(=O)Nc1cccc(C)c1 (centres undefined),-1%,-4%,-18%,9,34%,-10%
CCC(Sc1nc(C)cc(=O)[nH]1)C(=O)Nc1sc2c(c1C#N)CCCC2 (centres undefined),16µM*,-2%,16µM*,48,-25%,-32%
O=C(O)CC1(C(=O)O)CC2C=CC1C2 (centres undefined),-1%,/,3%,-6,-1%,4%
Cc1nc(SCC(=O)N2CCN(C(=O)c3ccco3)CC2)c2c(C)c(C)sc2n1,?,-4%,?,-22,-11%,-13%
Cc1cccc(C)c1-n1c(C)cc(/C=N\Nc2ccc([N+](=O)[O-])cn2)c1C,15µM*,-12%,?,-22,-24%,?
CCOc1ccc(Cl)cc1-c1cc(C(=O)Nc2ccc(OC)cc2OC)[nH]n1,18µM*,/,?,-1,-17%,-5%
Cc1cc(C)c(C(=O)N2CCCC(N3CCN(c4cccc(C(F)(F)F)c4)CC3)C2)o1 (centres undefined),8.2µM*,-1%,21µM*,-6,-35%,?
COc1ccc(-c2nc3c(C)cc(Br)cn3c2Cc2ccccc2)cc1OC,6.5µM*,/,7.3µM*,-2,-23%,?
O=C(CN1Cc2ccccc2OC(c2ccccc2F)C1)NC(c1ccccn1)C(F)(F)F (centres undefined),?,/,-5%[9.04 µM],/,/,/
Cc1cccc(N2C(=O)C(CC(=O)Nc3cccc(F)c3)N(Cc3cccs3)C2=O)c1 (centres undefined),18µM*,/,?,/,-36%,-22%
CC(C)c1ccc(NC(=O)C2CCCN2S(=O)(=O)c2ccc3nc(-c4ccccc4)[nH]c3c2)cc1 (centres undefined),7.3µM*,/,10µM*,/,-24%,-19%
CC1=C(C(=O)N(C)C)CC(CC(=O)NCc2cccc3ccccc23)C(=O)N1Cc1ccc(C(C)(C)C)cc1 (centres undefined),?,/,-11%,-22,-29%,?
CCN(CC)CCNc1ncnc2c1sc1nc(N3CCOCC3)c3c(c12)CCCC3,?,-18%,?,?,-4%,4%
Cc1nn(-c2ccccc2)c(C)c1C(=O)OCc1ccc(C#N)cc1,?,-4%,?,-9,-10%,-11%
O=C(CSc1ccc(-c2ccccn2)nn1)Nc1cccc(F)c1,18µM*,-1%,?,i,-1%,?
COc1ccc(S(=O)(=O)N2CCOCC2)cc1C(=O)NCC(c1ccccc1)c1ccccc1,?,-1%,?,-6,-5%,-2%
CCC(=O)N1CCN(c2ccccc2NC(=O)COc2ccc(C(C)C)cc2)CC1,16µM*,-14%,?,0,-27%,?
COC(=O)c1cnn(-c2ccc(C(=O)Nc3cc(OC)c(OC)c(OC)c3)cc2)c1N,?,/,?,/,1%,7%
CCN1CCN(c2ccc(NC(=O)c3cccc(OCc4ccccc4)c3)cc2)CC1,?,-14%,?,-80*,-48%,?
O=C(COC(=O)c1ccccc1Cl)NC1CCCCCC1,-6%,0%,1%,33,-3%,4%
CCOC(=O)c1c(CSc2ccccc2)n(C)c2cc(Br)c(O)c(CN(C)C)c12,15µM*,-3%,21µM*,-86*,-25%,?
COc1ccc(OC)c(NC(=O)C2CCCN(S(=O)(=O)c3cccc4cccnc34)C2)c1 (centres undefined),13µM*,-8%,?,?,13%,?
CN(C(=O)c1cccc(NC(=O)C2CCCN(C(=O)OC(C)(C)C)C2)c1)C1CCC1 (centres undefined),16µM*,16%,21µM*,?,-4%,-22%
O=C(Cn1cnc2c(oc3nc4c(cc32)CCCC4)c1=O)Nc1cccc(Cl)c1,12µM*,20%,23µM*,8,-2%,-1%
CC(C)(C)c1cc[n+](C2=C([O-])c3ccccc3C(=O)/C2=N\S(=O)(=O)c2cccs2)cc1,4.6µM*,-2%,2.3µM*,-88*,4.5µM*,2.8µM*
SMILES,TDP1 cell noCPT,ASM inhibitor,DT40 TDP1 CPT,IL-1B inflam inh,HepG2 viability,TGFb SMAD3 inh
O=C(CCSc1nc(-c2ccco2)cc(C(F)(F)F)n1)N1CCN(c2ccccc2)CC1,21µM*,-12%,?,-2,-2%,-63%
Cc1c(C(=O)Nc2cccc(Cl)c2)oc2ccc(S(=O)(=O)N(C)C3CCCCC3)cc12,21µM*,/,?,/,3%,?
Cc1csc(=O)n1CC(=O)OCC(=O)c1c(N)n(C)c(=O)n(C)c1=O,?,1%,-24%,0,2%,-7%
COc1c(Cl)cc(Cl)cc1/C=C(\C#N)c1nc2ccccc2[nH]1,/,/,/,/,5%,6%
CCN(CC)C(=O)c1csc([C@@H]2O[C@H](CO)[C@H](O)[C@H](O)[C@H]2O)n1,11%,/,5%,2,10%,6%
CN(C)S(=O)(=O)c1ccc(C(=O)NC2CC(=O)N(c3ccc4c(c3)OCCO4)C2)cc1 (centres undefined),-23%,/,2%,/,3%,1%
COC(=O)c1ccc(N2C(c3cccc(OC)c3)=Cc3ccc(F)cc3C2c2c(C)[nH]c3ccccc23)cc1 (centres undefined),?,/,23µM*,41,/,/
CC(NC(=O)CNC(=S)N(Cc1cccs1)C1CCCC1)c1ccccc1 (centres undefined),16µM*,-2%,?,-24,-16%,-6%
CCN(CC(=O)Nc1ccccc1C(F)(F)F)C(=O)c1ccc(N2CCCC2=O)cc1,?,5%,-4%,-3,-8%,3%
C/C(=N\O)C(C)(C)Nc1ccc(Cl)cc1,-24%,0%,-11%,2,7%,0%
COc1ccc(C2C=C(c3ccc(Cl)cc3)Nc3nc(NC(=O)CCC(=O)O)nn32)cc1 (centres undefined),-25%,/,6%,/,7%,4%
Cc1cc(=O)n2ccccc2c1C#N,-11%,i,-10%,6,-2%,2%
C=CCNc1ncnc2c1ncn2[C@H]1CN(Cc2ccc3c(c2)OCO3)C[C@@H](CO)O1,?,/,?,15,0%,4%
COc1ccccc1C(=O)NCCC(=O)N1CC(C)OC(C)C1 (centres undefined),-21%,-2%,-6%,5,1%,?
